Compound activity (PubChem BioAssay)
GDH-TPI counter-1: GDH-TPI coupled enzyme inhibition counter-screen. GDH-TPI coupled enzyme counterscreen, NADH absorbance. inhibition, % at 4.8 µM. 1.2% of 360,000 active. AID 588335;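 also: 0% = DMSO wells and 100% = wells lacking the enzyme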
CCHF vOTU inh: blocks the CCHF virus ovarian tumor domain protease; CCHFV vOTU protease, Pep-AMC fluorescence; inhibition, % at 11.5 µM; AID 651958; 0.55% of 370,000 active; also: 0% = vehicle wells with enzyme and 100% = no enzyme wells
BH1578 lux ind: inducers of Vibrio cholerae quorum light production without autoinducers; 0.16% of 350,000 active; V. cholerae BH1578 lux reporter, luminescence, 6 h; AID 588436; activation, % at 18.7 µM; in the data active = activation mostly above about 9.7%, no sharp cut-off
Mtb FBA inh: Mtb fructose-bisphosphate aldolase inhibition; P9WQA3; purified M. tuberculosis FBA, fluorescence read-out; inhibition, % at 1 µM; 2.3% of 360,000 active; AID 588726; in the data active = inhibition above about 27%;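 also: 0% = vehicle and 100% = reference inhibitor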
Target sequence (P9WQA3 whole entry, looked up): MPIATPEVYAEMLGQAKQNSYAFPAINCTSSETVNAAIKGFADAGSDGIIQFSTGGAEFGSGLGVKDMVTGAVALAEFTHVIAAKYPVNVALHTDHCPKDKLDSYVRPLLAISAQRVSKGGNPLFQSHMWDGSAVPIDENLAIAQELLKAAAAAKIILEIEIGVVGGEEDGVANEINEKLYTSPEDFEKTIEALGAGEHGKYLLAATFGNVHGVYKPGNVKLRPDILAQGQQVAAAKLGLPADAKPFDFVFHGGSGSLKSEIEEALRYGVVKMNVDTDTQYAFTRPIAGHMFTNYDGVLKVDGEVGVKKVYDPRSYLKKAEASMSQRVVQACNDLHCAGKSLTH
Mtb FBA inh conf: confirmation of M. tuberculosis fructose-bisphosphate aldolase inhibitors; shares compounds with Mtb FBA inh; purified M. tuberculosis FBA, fluorescence read-out; inhibition, % at 1 µM; 78% of 5,600 active; in the data active = inhibition above about 27%;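 also: 0% = vehicle wells and 100% = reference inhibitor wells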
GDH-TPI counter-2: GDH-TPI inhibition counter-screen for FBA inhibitors; shares compounds with Mtb FBA inh; GDH-TPI coupled enzyme counterscreen, fluorescence; inhibition, % at 1 µM; 81% of 5,600 active; AID 652141; in the data active = inhibition above about 10%
* marks the source's active call; other numbers are inactive results; i = inactive; / = not tested or not shown; + = active, no number; ! = a repeat was not active. A selection: hits, their analogues and other compounds. The true share with any hit is near 3.9%. Rule as the data show it, unless noted: active = inhibition above about 30%; inactive = the rest.

SMILES | GDH-TPI counter-1 | CCHF vOTU inh | BH1578 lux ind | Mtb FBA inh | Mtb FBA inh conf | GDH-TPI counter-2
c1ccn2cc(-c3ccc4c(c3)OCCO4)nc2c1 | 7 | -43 | 0 | 80* | 91* | 90*
CCN(CC)c1ccc2cc(-c3nnc(-c4ccccc4)o3)c(=O)oc2c1 | -4 | -22 | 5 | 34* | 146* | 105*
CC(=O)N1c2ccc(S(=O)(=O)N3CCCC3)cc2CC1C(=O)NC(C)C (stereo not drawn) | 7 | 4 | 0 | 0 | / | /
COC(=O)N(C)c1nc2ccccc2s1 | 11 | 12 | i | 0 | / | /
O=S(=O)(Cc1ccccc1)NCc1cccnc1 | 10 | -4 | -6 | 0 | / | /
CN(C)CCNC(=O)c1c(NC(=O)c2ccccc2)sc2c1CCCC2 | 22 | 16 | -1 | 40* | 114* | 109*
CN1c2ccccc2Oc2nnc(N3CCN(Cc4ccccc4)CC3)cc21 | 6 | -73 | 0 | 57* | 87* | 82*
CCOC(=O)c1c(NC(=O)Cn2nnc(-c3ccccc3Cl)n2)sc(C)c1C | 10 | 8 | i | 110* | 0 | -5
COCCCn1c(-c2ccc(OC)cc2)nc2c1c(=O)[nH]c(=O)n2Cc1ccccc1 | -9 | -2 | 0 | 18 | / | /
COc1ccc(C2CC(c3ccccc3Br)=NN2c2ccc(S(N)(=O)=O)cc2)cc1 (stereo not drawn) | 12 | -38 | i | 46* | 154* | 77*
O=C(COc1ccc(Br)cc1)N1CCN(C2CCCC2)CC1 | 6 | 5 | i | 33* | 29* | 13*
O=C(/C=C/c1ccccc1)N1CCN(CC(O)COc2ccccc2)CC1 (stereo not drawn) | 9 | 10 | 0 | 1 | / | /
COc1ccc(C(=O)NC(C)c2ccc(-n3ccnc3)cc2)cc1S(=O)(=O)N1CCOCC1 (stereo not drawn) | 4 | 7 | 6 | 2 | / | /
CCOC(=O)c1[nH]c2ccc(OC)cc2c1NC(=O)OC | -1 | -18 | i | 38* | + | 146*
CC1CC(NC(=O)c2c(O)nc3ccccn3c2=O)CC(C)(C)C1 (stereo not drawn) | 9 | -5 | i | 2 | / | /
COc1ccc(-n2cc(CN[C@H]3CCCCNC3=O)c(-c3cccc(F)c3)n2)cc1 | 6 | 2 | i | 57* | -4 | -1
Cc1cc(NC(=O)/C=C/C(=O)N(CC(=O)NC2CCCC2)c2cccc3ccccc23)no1 | -3 | 5 | 2 | 2 | / | /
Cc1cccc(OCC(=O)N2CCN(S(C)(=O)=O)CC2)c1 | -1 | 2 | i | 2 | / | /
Cc1ccn2c(NCc3ccccc3)c(-c3cccc(SC4CCCCC4)c3)nc2c1 | 13 | -5 | -4 | 28* | 39* | 30*
CCOC(=O)C1=C(COC(=O)C2CC(=O)N(c3ccc(C)cc3)C2)NC(=O)NC1C (stereo not drawn) | 4 | 8 | 0 | 65* | 138* | 89*
COc1ccccc1CN(C)C(=O)C1COc2ccccc2O1 (stereo not drawn) | -6 | -1 | 0 | -2 | / | /
Cc1ccc(-c2cc(C(=O)O)c3cc(Br)ccc3n2)s1 | 41*! | -34 | -6 | 32* | 197*! | 194*!
COc1cccc2sc(=NC(=O)CS(=O)(=O)c3ccccc3)n(C)c12 | 8 | 6 | -6 | 0 | / | /
COc1ccc2oc(C(=O)OCC(=O)NC(=O)NC(C)C)c(C)c2c1 | 11 | -13 | / | 35* | 45* | 35*
CCCOc1ccc(-c2nc(C#N)c(N3CCN(C)CC3)o2)cc1 | 4 | -20 | i | 40* | -5 | 1
SMILES | GDH-TPI counter-1 | CCHF vOTU inh | BH1578 lux ind | Mtb FBA inh | Mtb FBA inh conf | GDH-TPI counter-2
CCCCc1nnc(NC(=O)C2CC(=O)N(c3ccc(C)cc3)C2)s1 (stereo not drawn) | -4 | 7 | 0 | 2 | / | /
O=C(C1CCN(S(=O)(=O)c2ccccc2)CC1)N1CCN(Cc2ccc3c(c2)OCO3)CC1 | -5 | 3 | 0 | -2 | / | /
CCc1nc(C)cn1S(=O)(=O)c1cc(Br)c(C)cc1OC | -4 | -3 | i | -6 | / | /
Fc1ccc(/C=N/Nc2nn[nH]n2)cc1 | 2 | -1 | 0 | 5 | / | /
CNS(=O)(=O)c1ccc(NCC2COc3ccccc3O2)c([N+](=O)[O-])c1 (stereo not drawn) | 3 | -15 | i | -7 | / | /
O=C(CSc1nnnn1-c1ccccc1)CSc1nnnn1-c1ccccc1 | 12 | 3 | -4 | -2 | / | /
COc1cc(CCC(=O)NCc2ccc(F)cc2)cc(OC)c1OC | 2 | 5 | i | 33* | 54* | 47*
C/C(=C\COc1ccc2ccc(=O)oc2c1)CC[C@@H](O)C(C)(C)O | 16 | -26 | i | 83* | -5 | -5
c1ccc(Nc2c(-c3ccco3)nc3ccccn23)cc1 | 12 | -81 | 2 | 111* | 99* | 71*
CCN1CCSc2ccc(C(=O)NCc3cc(Br)ccc3OC)cc21 | -7 | -23 | 0 | 37* | 102* | 76*
COC(=O)Cc1c[nH]c2cccc(OCC(O)CN(Cc3ccccc3)C(C)C)c12 (stereo not drawn) | -3 | 3 | i | 29* | 25 | 25*
Cc1ccc(Cn2c(N)c(S(=O)(=O)c3cccs3)c3nc4ccccc4nc32)cc1 | 8 | -9 | 3 | 18 | / | /
Cc1cccc(C(=O)Nc2ccc3c(c2)C(=O)NC3=O)c1 | 17 | -44 | 0 | 45* | 0 | 2
Cn1c(/C(C#N)=C(\O)c2ccc([N+](=O)[O-])s2)nc2ccccc21 | -15 | 6 | i | -3 | / | /
COc1ccc(Cl)cc1N(CC(=O)Nc1ccccc1C(=O)N1CCCC1)S(C)(=O)=O | -3 | 3 | 0 | 1 | / | /
COc1ccc2oc(C(=O)OCC(=O)N(C)c3ccccc3)c(C)c2c1 | -2 | -22 | 1 | 35* | 128* | 101*
COCCn1c(=N)c(S(=O)(=O)c2ccc(F)cc2)cc2c(=O)n3ccccc3nc21 | 9 | -6 | -1 | 34* | 52* | 41*
COc1ccc(CC(NC(C)=O)C(=O)NC2CCN(c3nc(C)cc(C)c3C#N)CC2)cc1 (stereo not drawn) | 4 | -11 | 0 | 19 | / | /
Cc1c(CCC(=O)O)c(=O)oc2cc(OCc3ccccc3Br)ccc12 | 9 | -46 | -6 | 61* | 99* | 69*
CCOC(=O)CCc1c(C)c2ccc(OC(C)C(=O)OCC)c(C)c2oc1=O (stereo not drawn) | 21 | -17 | -1 | 51* | 55* | 44*
Cc1c(O)ccc2c(CN3CCN(Cc4ccccc4)CC3)cc(=O)oc12 | 4 | -154 | -1 | 36* | + | +
COc1ccccc1CN1C(=O)[C@@H]2C(CC(N)=O)NC3(C(=O)Nc4c3ccc(Cl)c4C)[C@@H]2C1=O (stereo partly drawn) | -1 | -7 | 0 | 2 | / | /
CCOc1ccc(C2C(C#N)=C(N)SC(N)=C2C#N)cc1OCC | 11 | 2 | 0 | -1 | / | /
CNC(=O)c1cc2cc(OC)ccc2oc1=O | -1 | / | 3 | 59* | 14 | -4
COc1ccc2ccccc2c1/C=N/NC(=O)CC1(C)OCCCO1 | 10 | -2 | i | -1 | / | /
